Screening results from PubChem BioAssay.
In the library only some 7.5% were active in any assay of this set; here they are far more common.
FLuc counter = counter-screen for miR-21 project: firefly luciferase inhibitors or activators; purified FLuc, Km substrates, luminescence inhibition; hit rate 6.9% among 360,000; Potency, µM (titrated, usually from 57.5 µM), actives largely listed as inhibitors; P08659; further: nearly all actives have a fitted effect of over 55% in size
Target sequence (P08659 whole entry, looked up): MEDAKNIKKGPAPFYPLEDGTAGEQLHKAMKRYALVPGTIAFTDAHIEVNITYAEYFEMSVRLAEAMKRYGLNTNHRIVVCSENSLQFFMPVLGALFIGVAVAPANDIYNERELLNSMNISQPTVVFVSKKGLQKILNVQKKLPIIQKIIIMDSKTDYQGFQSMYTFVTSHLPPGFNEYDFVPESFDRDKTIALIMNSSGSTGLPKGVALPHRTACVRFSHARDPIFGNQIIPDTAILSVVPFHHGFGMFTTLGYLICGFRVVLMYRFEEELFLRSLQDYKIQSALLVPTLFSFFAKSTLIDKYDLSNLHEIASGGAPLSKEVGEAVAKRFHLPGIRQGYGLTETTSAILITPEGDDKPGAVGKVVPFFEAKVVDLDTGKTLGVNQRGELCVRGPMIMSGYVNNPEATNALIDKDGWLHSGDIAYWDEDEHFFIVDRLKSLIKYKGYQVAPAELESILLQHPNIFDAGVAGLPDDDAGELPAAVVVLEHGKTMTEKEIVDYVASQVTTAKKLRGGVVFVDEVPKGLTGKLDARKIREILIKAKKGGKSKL
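Purified P. pyralis luciferase, 10 nM final, with Km-level 10 uM D-luciferin and 10 uM ATP in 50 mM Tris acetate pH 7.5, 10 mM Mg acetate, 0.01% Tween-20, 0.05% BSA; 6-point qHTS titration about 60 µM downward; luminescence read.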
KinaseGlo FLuc = blocks Kinase-Glo luciferase, a counter-screen artifact; AID 1379; Potency, µM (highest dose often 38.3 µM), actives largely listed as inhibitors; Kinase-Glo luciferase, ATP luminescence, 8 min; hit rate 0.28% among 200,000; further: nearly all actives have a fitted effect of over 60% in size
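Compounds were added to a substrate mix at pH 7.2 (50 mM imidazole, 10 uM ATP, within the enzyme's linear range), followed by Kinase-Glo detection reagent; luminescence was measured after 8 minutes at ambient temperature.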
NPC1 prom act = activators of NPC1 promoter. Huh7 NPC1 promoter luciferase reporter, 24 h. Potency, µM (series often up to 9.22 µM), usual class: activators. hit rate 2.4% among 320,000; further: nearly all actives have a fitted effect of over 60% in size
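NPC1 promoter–luciferase Huh7 cells; 24 h compound; luminescence.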
ELG1 genotox = genotoxicity induction in ELG1-luciferase HEK293T cells. HEK293T ELG1-luciferase reporter, luminescence, 16 h. Potency, µM (titrated, usually from 46 µM), most hits filed as activators. hit rate 1.3% among 330,000; further: nearly all actives have a fitted effect of over 60% in size
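Quantitative HTS format in 1536-well plates. HEK293T ELG1-luciferase reporter cells receive test compound and are incubated 16 hr at 37 °C, 5% CO2; ONE-Glo added, 30 min room temperature, then luminescence read.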
SMN2 splice up = enhancers of SMN2 splice variant expression; AID 1458; HEK293 SMN2-luciferase splicing reporter, luminescence, 30-36 h; Potency, µM (titrated, usually from 46.1 µM), most hits filed as activators; hit rate 2.8% among 210,000; further: nearly all actives have a fitted effect of over 55% in size
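HEK293 cells carry an SMN2 minigene-luciferase reporter in which exon 7 inclusion puts luciferase in frame. Cells were seeded at 2000 cells/well, attached for 10-12 hours, then exposed to compounds for 30-36 hours at 37C before ONE-Glo luminescence.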
Rab9 promoter act = activators of Rab9 promoter; Huh7 Rab9 promoter-luciferase reporter, luminescence, 24 h; Potency, µM (titrated, usually from 9.22 µM), usual class: activators; hit rate 2.8% among 320,000; further: nearly all actives have a fitted effect of over 60% in size
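Huh7 cells stably carrying Rab9 promoter–luciferase reporter, plated 1500 cells/well, compound added after 2 h and incubated 24 h at 37 °C; luciferase luminescence then read after 10 min with detection reagent.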
A number is an active result; i = inactive; ? = inconclusive; nt = not tested or not shown; [ ] = remark or other dose. The call rests on the fitted dose curve; in most records, active means well fitted curve in the direction sought with a large enough effect; inconclusive means small, poorly fitted or top-dose-only effect, or another doubt; inactive means no such curve, though single readings can be large; an effect the other way counts as inactive or inconclusive.

SMILES	FLuc counter	KinaseGlo FLuc	NPC1 prom act	ELG1 genotox	SMN2 splice up	Rab9 promoter act
Cc1ccc(NC(=O)/C=C/c2ccco2)cc1F	5.4µM	nt	nt	nt	nt	nt
COC(=O)[C@@]1(C)[C@H]2C(=O)N(C)C(=O)[C@H]2[C@H]2CN=C(SC)N21	nt	nt	nt	i	nt	nt
CC(=O)Nc1nc(C)c(-c2csc(Nc3ccc(O)cc3)n2)s1	?	i	i	i	i	i
O=C(c1ccco1)N1CCN(c2nc3ccsc3c(=O)s2)CC1	i	i	i	i	i	i
O=C(COC(=O)c1ccccc1[N+](=O)[O-])NC(=O)c1ccccc1	17µM	nt	i	i	nt	i
N#Cc1cccc(N=c2ssnc2Cl)c1	19µM	i	i	i	i	i
O=C(/C=C/c1ccccc1)Nc1nnc(-c2ccco2)o1	i	i	i	i	i	i
CC(/C=N\NC(=O)c1ccc(C)nc1)=C\c1ccccc1	8.49µM	i	i	i	i	i
CCOc1ccc(OCCC(=O)OCC(=O)N2CCN(c3ccc(OC)cc3)CC2)cc1	i	nt	i	i	nt	i
COC(=O)c1sc(-c2ccc(Cl)cc2)cc1NC(=O)c1ccccc1C(=O)O	21µM	nt	i	i	nt	i
O=[N+]([O-])c1ccccc1S(=O)(=O)Nc1cccnc1	i	nt	i	i	nt	i
Cc1cc(C)c(NC(=O)c2ncoc2-c2ccco2)c(C)c1	i	nt	nt	nt	nt	nt
CN1CCN(/N=C/c2ccc(OCc3ccccc3)cc2)CC1	9.5µM	nt	3.5µM	?	nt	2.8µM
O=C(NCc1cccs1)c1ccc(CSc2nc3cccnc3n2Cc2ccc(F)cc2)cc1	i	nt	nt	nt	nt	nt
Cc1cccc(C)c1NC(=O)CN(C)C(=O)Cn1c(=O)cnc2ccccc21	i	nt	i	i	nt	i
O=C(Nc1ccc(-c2nc3ccccc3s2)c(O)c1)C1=COCCO1	0.48µM	i	0.5µM	16µM	2.2µM	0.71µM
CC(C)c1ccc(NC(=S)NNC(=O)c2cccs2)cc1	21.3µM	i	?	?	?	?
COc1ccc(Nc2ncnc3ccccc23)cc1	15µM	i	3.2µM	i	11µM	2.8µM
Cc1nc(Cl)c(C(=O)NC(C)(C)C)c(C)c1Cl	i	i	i	i	i[1.84 µM]	i
COc1ccc(C(=O)Nc2ccc(N3CCCC3)cc2)cc1OC	5.36µM	nt	3.55µM	?	nt	3.98µM
NC(=S)N/N=C\c1ccccc1OCc1ccccc1	i	i	i	i	i	i
c1ccc(-c2nc(-c3ccncc3)no2)cc1	12µM	i	nt	nt	?	nt
CCCC(=O)Nc1nnc(-c2ccc3c(c2)OCO3)s1	i	nt	i	?	nt	?
COc1ccc(C(=O)NCc2cnn(C)c2C)cc1OC1CCN(C(C)C)CC1	i	nt	i	i	nt	i
Cc1nnc(NC(=O)c2ccc3c(c2)NC(=O)CS3)s1	i	nt	i	i	nt	i
SMILES	FLuc counter	KinaseGlo FLuc	NPC1 prom act	ELG1 genotox	SMN2 splice up	Rab9 promoter act
Nc1nc(SCC(=O)Nc2cc(-c3ccccc3)nn2-c2ccccc2)n[nH]1	i	i	i	i	i	i
O=C(COc1ccccc1[N+](=O)[O-])Nc1cccc(S(=O)(=O)N2CCCC2)c1	nt	nt	nt	i	nt	nt
Cc1ccc(C(=O)NCC(=O)OCC(=O)c2ccc(C)c([N+](=O)[O-])c2)cc1	i	i	i	i	i	i
CCOc1ccc(-c2ccc(SCC(=O)Nc3nnc(C)s3)nn2)cc1	0.3µM	i	?	i	?	?
O=C(Nc1ccccc1)Nc1nc(-c2ccc(F)cc2)cs1	i	i	i	i	i	i
COc1ccccc1Nc1nc(-c2ccccc2)c(CC(=O)O)s1	16.9µM	nt	nt	nt	i	nt
CCc1ccc(OCC(=O)NC(=S)Nc2cccc(CO)c2)c(Br)c1	6µM	i	1.8µM	?	13µM	2.8µM
Cc1cc(C)cc(NC(=O)c2ccc3nc[nH]c3c2)c1	6.7µM	i	i	i	i	i
Clc1ccc(-c2noc(CN3CCOCC3)n2)cc1	?	nt	2µM	?	nt	3.16µM
CCOc1ccc(C(=O)NCCCN2CCOCC2)cc1OCC	i	i	i	i	i	i
O=C(O)Cc1sc(Nc2ccccc2)nc1-c1cccs1	12µM	nt	?	?	nt	i
Cc1ccccc1C(=O)Nc1cccc(NC(=O)c2ccc(C(C)(C)C)cc2)c1	0.757µM	nt	nt	nt	?	nt
CC(C)c1cc(C(=O)Nc2cc(Cl)ccc2O)no1	7.6µM	i	2.8µM	?	13µM	1.6µM
Nc1nc(SCC(=O)NC2CCCCC2)n[nH]1	i	nt	i	i	nt	i
O=C1C2C3C=CC(C4CC34)C2C(=O)N1c1cccc2ccccc12 (stereo not given)	6.7µM	nt	i	i	nt	i
CCOC(=O)c1nn(-c2ccc(F)cc2)c(=O)c(C#N)c1C	i	nt	i	i	nt	i
COc1ccc(OCC(=O)c2c[nH]c3ccccc23)cc1	3.8µM	i	?	i	i	?
FC(F)Sc1ccc(NC(=S)NCC2CCCCC2)cc1	24µM	i	i	?	i	i
O=C(CSc1nnc(Nc2ccccc2)s1)NN1C(=O)NC2(CCCCC2)C1=O	19µM	i	i	i	i	i
Cc1cccc(-n2cnc3cc(C(=O)N4CCCCC4)ccc32)c1	23.9µM	i	?	i	?	?
CC(NS(=O)(=O)c1cccc(C(=O)NCc2ccncc2)c1)c1ccccc1 (stereo not given)	nt	nt	i	i	nt	i
CC(=O)NC(=S)Nc1ccc(S(=O)(=O)Nc2nc(C)cc(C)n2)cc1	i	i	i	i	i	i
CN(CCOc1ccccc1)C(=O)c1ccc2c(c1)OCO2	?	nt	i	i	nt	?
O=C(NCCCN1CCOCC1)c1cc(-c2cccs2)on1	i	i	i	?	i	?
Cc1cc2oc(=O)c(CC(=O)O)c(C)c2c2occ(-c3ccc(F)cc3)c12	6.7µM	nt	nt	nt	i	nt
SMILES	FLuc counter	KinaseGlo FLuc	NPC1 prom act	ELG1 genotox	SMN2 splice up	Rab9 promoter act
COc1cc(C(=O)Nc2cccc(-c3nc4cc(C)cc(C)c4o3)c2)cc(OC)c1OC	5.4µM	i	i	i	i	i
COCCN=C1NN=C(c2ccc(C)c([N+](=O)[O-])c2)CS1	15µM	i	2.8µM	18µM	11µM	4.5µM
COc1ccc(OCCn2c(C3CC(=O)N(c4ccc(F)cc4)C3)nc3ccccc32)cc1 (stereo not given)	i	nt	nt	nt	i	nt
COc1ccc(N=c2ssnc2Cl)cc1	?	i	i	i	i	i
Cc1cccc(-n2ncc3c(N(CCO)CCO)ncnc32)c1	15.1µM	i	3.16µM	?	14.1µM	3.55µM
Cc1ccc2nc(-c3cc(-c4ccccc4)no3)cn2c1	0.21µM	nt	0.79µM	0.26µM	nt	0.25µM
COc1ccc(-n2c(C)cc(C(=O)CN3C(=O)c4ccccc4C3=O)c2C)cc1	15µM	i	i	i	i	i
COC(=O)c1ccc(NC(=O)CSc2nnc(-c3cccnc3)o2)cc1	i	nt	i	i	nt	i
Cc1ccc(NC(=O)Nc2nnc(N3CCCCC3)s2)c(C)c1	i	nt	nt	nt	nt	nt
